# Laboratory results taken from PubChem BioAssay (EPA / NIEHS).
# Activity calls are given as the source filed them. Rule for the calls: active = hit-call score of the fitted dose curve at least 0.9, where 1 is the maximum; inactive = score below 0.9.
# Key:
# [1] = ATG_E_Box_CIS: Attagene CIS-FACTORIAL HepG2 Assay for human Enhancer Box (E-box) (AID 2282936); conditions: HepG2 E-box cis-reporter transcription, actives raise or lower the signal
# In short: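 Transiently transfected HepG2, endogenous TF-driven reporters, 24 h dosing. Readout: RT-PCR plus capillary electrophoresis of fluorescent reporter fragments. Gain or loss of signal fitted bidirectionally against DMSO baseline.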
# [2] = ATG_M_61_CIS: Attagene CIS-FACTORIAL HepG2 Assay for M61 Transcription Factor (Internal Marker) (AID 2282937); conditions: HepG2 Attagene CIS-FACTORIAL M61 internal marker reporter; actives raise or lower the signal
# In short: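 Background-control endpoint: HepG2 cells with cis-regulated reporter constructs, 24 h exposure, reporter mRNA detected via fluorescent primer extension and capillary electrophoresis; values from bidirectional fitting with DMSO baseline.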
# [3] = ATG_EGR_CIS: Attagene CIS-FACTORIAL HepG2 Assay for human Early Growth Response 1 (EGR1) (AID 2282938); conditions: HepG2 Attagene CIS-FACTORIAL EGR reporter mRNA; actives raise or lower the signal
# In short: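 Endpoint derived by bidirectional fitting versus DMSO vehicle. Method: cis-promoter reporter units transfected into HepG2, 24 h dosing, RNA isolation, RT-PCR with 6-FAM primer extension and HpaI digestion, then capillary electrophoresis fluorescence detection.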
# [4] = ATG_M_19_CIS: Attagene CIS-FACTORIAL HepG2 Assay for M19 Transcription Factor (Internal Marker) (AID 2282939); conditions: HepG2 Attagene CIS-FACTORIAL M19 internal marker reporter; actives raise or lower the signal
# In short: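 Background-control endpoint from a multiplexed HepG2 reporter panel. Cells carrying cis-regulated reporter constructs are treated 24 h, then reporter transcripts are amplified, fluorescently labelled and sized by capillary electrophoresis. DMSO defines baseline.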
# [5] = ATG_ERE_CIS: Attagene CIS-FACTORIAL HepG2 Assay for Estrogen Response Element (ERE) (AID 2282940); conditions: HepG2 ERE cis-reporter, Attagene RNA transcript; actives raise or lower the signal
# In short: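 Cells used were human hepatoma HepG2, transfected with multiple reporter transcription units under cis-regulatory promoters. Reporter mRNA, read 24 h post-dosing via fluorescent RT-PCR products on capillary electrophoresis, was fitted bidirectionally relative to DMSO.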
# [6] = ATG_Ets_CIS: Attagene CIS-FACTORIAL HepG2 Assay for human Erythroblast Transformation Specific (ETS) (AID 2282941); conditions: HepG2 ETS cis-reporter transcription, actives raise or lower the signal
# In short: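 Multiplexed reporter transcript profiling: HepG2, 24 h treatment, total RNA to cDNA, PCR, 6-FAM labelling, HpaI cut, capillary electrophoresis. Gain- or loss-of-signal fitted against DMSO.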
# [7] = target: Hepatocyte nuclear factor 3-beta (Homo sapiens) (UniProt Q9Y261); assay: ATG_FoxA2_CIS: Attagene CIS-FACTORIAL HepG2 Assay for human Forkhead box A2 (FOXA2) (AID 2282942); conditions: HepG2 cis-reporter transcription factor activity, 24 h; actives raise or lower the signal
# In short: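 Measured: reporter mRNA induction or loss in HepG2 transiently carrying multiple cis-regulated reporter units, 24 h after dosing. Quantified by RT-PCR plus capillary electrophoresis, normalised to DMSO.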
# [8] = ATG_FoxO_CIS: Attagene CIS-FACTORIAL HepG2 Assay for human Forkhead box O (FoxO) (AID 2282943); conditions: HepG2 Attagene cis-reporter, FoxO element, mRNA; actives raise or lower the signal
# In short: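 Transfected HepG2 reporter cells exposed to test chemical for 24 h; reporter RNA measured by reverse transcription, PCR and fluorescent capillary electrophoresis; curves fitted for increases and decreases against DMSO.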
# [9] = ATG_GATA_CIS: Attagene CIS-FACTORIAL HepG2 Assay for human GATA Binding Protein (AID 2282944); conditions: HepG2 GATA cis-element reporter, Attagene multiplex mRNA; actives raise or lower the signal
# In short: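 Endogenous transcription factor activity was captured through cis-promoter-driven reporters in transfected HepG2 cells. After 24 h exposure, reporter transcripts were quantified by RT-PCR with fluorescent capillary electrophoresis, and responses fitted both directions against DMSO.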
# [10] = ATG_GLI_CIS: Attagene CIS-FACTORIAL HepG2 Assay for human Zinc Finger Protein GLI1 (AID 2282945); conditions: HepG2, Attagene cis-factorial reporter mRNA, GLI element; actives raise or lower the signal
# In short: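 Transiently transfected HepG2 cells report endogenous transcription factor activity via cis-element-driven reporter units. After 24 h compound exposure, reporter mRNA was measured by RT-PCR with capillary electrophoresis; bidirectional fitting against DMSO baseline.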
# [11] = ATG_GRE_CIS: Attagene CIS-FACTORIAL HepG2 Assay for human Glucocorticoid Response Elements (GRE) (AID 2282947); conditions: HepG2 GRE cis-reporter, Attagene multiplex mRNA; actives raise or lower the signal
# In short: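 Read-out: fluorescent reporter-transcript fragments separated by capillary electrophoresis after RT-PCR. Transiently transfected HepG2 cells carrying cis-element-driven reporter units were dosed for 24 h; gain or loss of signal fitted against DMSO control.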
# [12] = ATG_ISRE_CIS: Attagene CIS-FACTORIAL HepG2 Assay for human Interferon Regulatory Factor 1 (IRF1) binding to an Interferon-Stimulated Response Element (ISRE) (AID 2282948); conditions: HepG2 ISRE cis-reporter (Attagene), mRNA transcription readout; actives raise or lower the signal
# In short: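 Signal reflects induction or loss of ISRE-linked reporter mRNA in transiently transfected HepG2 cells after a 24 h treatment, detected by fluorescent RT-PCR fragments on capillary electrophoresis and normalised to DMSO.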
# [13] = ATG_M_06_CIS: Attagene CIS-FACTORIAL HepG2 Assay for M06 Transcription Factor (Internal Marker) (AID 2282950); conditions: HepG2 Attagene CIS-FACTORIAL M06 internal marker reporter; actives raise or lower the signal
# In short: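 Steps: transfect HepG2 with multiplexed cis-element reporter constructs; dose chemical 24 h; extract RNA with DNase treatment; reverse-transcribe, PCR-amplify, 6-FAM label, HpaI digest; separate fragments by capillary electrophoresis. Activity fitted both directions versus DMSO.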
# [14] = target: Hypoxia-inducible factor 1-alpha (Homo sapiens) (UniProt Q16665); assay: ATG_HIF1a_CIS: Attagene CIS-FACTORIAL HepG2 Assay for human Hypoxia Inducible Factor 1 (HIF1A) (AID 2282951); conditions: HepG2 Attagene cis-factorial HIF1a reporter transcription; actives raise or lower the signal
# In short: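 Dosed 24 h, transfected HepG2 cells yielded total RNA whose reporter transcripts were RT-PCR-amplified and sized by capillary electrophoresis using fluorescent labelling; DMSO defined baseline, with gain and loss of signal both fitted.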
# [15] = target: Hepatocyte nuclear factor 6 (Homo sapiens) (UniProt Q9UBC0); assay: ATG_HNF6_CIS: Attagene CIS-FACTORIAL HepG2 Assay for human Hepatocyte Nuclear Factor 6 (HNF6) (AID 2282952); conditions: HepG2 Attagene cis-factorial HNF6 reporter transcription; actives raise or lower the signal
# In short: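 Endogenous transcription factor activity in human HepG2 liver cells was captured through cis-regulated reporter constructs. After 24 h treatment, reporter mRNA was measured by RT-PCR with capillary electrophoresis, and activity was fitted in both directions relative to DMSO.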
# [16] = target: Heat shock factor protein 1 (Homo sapiens) (UniProt Q00613); assay: ATG_HSE_CIS: Attagene CIS-FACTORIAL HepG2 Assay for human Heat Shock Transcription Factor 1 (HSE) (AID 2282953); conditions: HepG2 HSE cis-reporter, Attagene RNA transcription; actives raise or lower the signal
# In short: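 Cells were transfected with cis-element-driven reporter constructs, dosed for 24 h, then total RNA was reverse-transcribed and reporter cDNA amplified, FAM-labelled and digested with HpaI. Fragments were resolved by capillary electrophoresis; gain or loss was fitted against DMSO.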
# [17] = ATG_M_32_CIS: Attagene CIS-FACTORIAL HepG2 Assay for M32 Transcription Factor (Internal Marker) (AID 2282949); conditions: HepG2 Attagene cis-factorial M32 reporter, mRNA; actives raise or lower the signal;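 note: background control marker of the multiplexed CIS panel rather than a real target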
# In short: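 Using DMSO as baseline, bidirectional curve fits were applied to reporter mRNA signals. These came from transiently transfected HepG2 cells exposed for 24 h, with RNA analysed by RT-PCR, FAM primer extension, HpaI digestion and CE.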
# [18] = ATG_MRE_CIS: Attagene CIS-FACTORIAL HepG2 Assay for human Metal Responsive Element (MRE) (AID 2282954); conditions: HepG2 MRE cis-reporter transcription, Attagene multiplex; actives raise or lower the signal
# In short: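 RT-PCR/capillary electrophoresis readout of reporter mRNA, 24 h post-dosing, in HepG2 cells transfected with multiplexed cis-regulated reporter constructs. Gain or loss of signal fitted bidirectionally against DMSO baseline.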
# [19] = ATG_PBREM_CIS: Attagene CIS-FACTORIAL HepG2 Assay for human Phenobarbital-responsive Enhancer Module (PBREM) (AID 2282955); conditions: HepG2 PBREM cis-reporter, Attagene multiplexed transcription; actives raise or lower the signal
# In short: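 Transfected liver-derived HepG2 cells exposed 24 h; PBREM reporter transcript quantified via RT-PCR and capillary electrophoresis, with activity in either direction referenced to DMSO.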
# [20] = target: Bile acid receptor (Homo sapiens) (UniProt Q96RI1); assay: ATG_IR1_CIS: Attagene CIS-FACTORIAL HepG2 Assay for human Nuclear Receptor Subfamily 1 Group H Member 4 (NR1H4), IR1 submotif (AID 2282946); conditions: IR1 reporter transcription, actives raise or lower the signal
# In short: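 Fluorescence of capillary-separated, HpaI-digested RT-PCR reporter products gave IR1-element mRNA induction in HepG2 cells 24 h after dosing. Endogenous transcription factors drove the cis-regulated reporters; activity was fitted bidirectionally against DMSO.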
# Hepatocyte nuclear factor 3-beta (Homo sapiens), sequence (Q9Y261 whole entry, looked up): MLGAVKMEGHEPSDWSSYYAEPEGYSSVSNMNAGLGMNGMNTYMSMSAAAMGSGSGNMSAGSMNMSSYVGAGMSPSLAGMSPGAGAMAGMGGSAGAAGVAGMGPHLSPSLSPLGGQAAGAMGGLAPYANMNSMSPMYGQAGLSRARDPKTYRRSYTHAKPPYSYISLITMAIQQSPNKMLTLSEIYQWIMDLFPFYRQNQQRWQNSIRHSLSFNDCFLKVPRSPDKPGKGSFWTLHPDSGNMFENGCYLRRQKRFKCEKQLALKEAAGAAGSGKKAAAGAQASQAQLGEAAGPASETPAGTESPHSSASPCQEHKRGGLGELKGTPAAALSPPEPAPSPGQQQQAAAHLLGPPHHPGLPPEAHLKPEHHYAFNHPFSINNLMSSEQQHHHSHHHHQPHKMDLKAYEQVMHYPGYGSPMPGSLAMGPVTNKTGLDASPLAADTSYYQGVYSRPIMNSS
# Hepatocyte nuclear factor 6 (Homo sapiens), sequence (Q9UBC0 whole entry, looked up): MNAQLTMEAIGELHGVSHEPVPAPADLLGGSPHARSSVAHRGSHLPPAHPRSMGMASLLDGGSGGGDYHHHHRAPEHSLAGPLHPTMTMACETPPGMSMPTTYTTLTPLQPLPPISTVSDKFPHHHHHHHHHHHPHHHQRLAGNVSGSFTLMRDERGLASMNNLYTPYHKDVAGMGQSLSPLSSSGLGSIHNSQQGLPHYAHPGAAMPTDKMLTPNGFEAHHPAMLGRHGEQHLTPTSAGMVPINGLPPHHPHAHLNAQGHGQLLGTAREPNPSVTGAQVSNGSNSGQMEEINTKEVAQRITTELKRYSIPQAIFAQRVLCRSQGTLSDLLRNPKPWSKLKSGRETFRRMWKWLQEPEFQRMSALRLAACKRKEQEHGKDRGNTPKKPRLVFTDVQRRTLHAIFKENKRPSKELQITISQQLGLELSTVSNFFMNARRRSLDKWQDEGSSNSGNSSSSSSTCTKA
# Hypoxia-inducible factor 1-alpha (Homo sapiens), sequence (Q16665 whole entry, looked up): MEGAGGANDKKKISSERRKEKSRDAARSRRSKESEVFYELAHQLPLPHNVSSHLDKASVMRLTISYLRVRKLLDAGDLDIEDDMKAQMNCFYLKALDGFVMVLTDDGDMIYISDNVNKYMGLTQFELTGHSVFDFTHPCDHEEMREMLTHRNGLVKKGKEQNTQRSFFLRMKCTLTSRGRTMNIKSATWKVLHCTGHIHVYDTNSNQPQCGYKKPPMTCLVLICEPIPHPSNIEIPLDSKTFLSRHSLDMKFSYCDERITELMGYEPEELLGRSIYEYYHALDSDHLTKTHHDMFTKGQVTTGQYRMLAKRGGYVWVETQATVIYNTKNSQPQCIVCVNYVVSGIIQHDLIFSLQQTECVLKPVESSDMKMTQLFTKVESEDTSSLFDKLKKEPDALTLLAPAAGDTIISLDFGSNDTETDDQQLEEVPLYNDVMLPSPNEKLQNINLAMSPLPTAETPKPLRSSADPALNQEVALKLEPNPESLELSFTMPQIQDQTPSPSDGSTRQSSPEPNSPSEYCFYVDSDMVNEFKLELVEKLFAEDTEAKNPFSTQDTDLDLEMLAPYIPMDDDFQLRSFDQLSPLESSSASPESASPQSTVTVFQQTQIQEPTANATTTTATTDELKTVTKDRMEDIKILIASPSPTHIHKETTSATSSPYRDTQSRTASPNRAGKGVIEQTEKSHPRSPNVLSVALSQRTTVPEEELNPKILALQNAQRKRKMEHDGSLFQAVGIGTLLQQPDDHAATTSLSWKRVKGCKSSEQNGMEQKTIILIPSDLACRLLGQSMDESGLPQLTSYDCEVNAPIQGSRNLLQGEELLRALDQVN
# Bile acid receptor (Homo sapiens), sequence (Q96RI1 whole entry, looked up): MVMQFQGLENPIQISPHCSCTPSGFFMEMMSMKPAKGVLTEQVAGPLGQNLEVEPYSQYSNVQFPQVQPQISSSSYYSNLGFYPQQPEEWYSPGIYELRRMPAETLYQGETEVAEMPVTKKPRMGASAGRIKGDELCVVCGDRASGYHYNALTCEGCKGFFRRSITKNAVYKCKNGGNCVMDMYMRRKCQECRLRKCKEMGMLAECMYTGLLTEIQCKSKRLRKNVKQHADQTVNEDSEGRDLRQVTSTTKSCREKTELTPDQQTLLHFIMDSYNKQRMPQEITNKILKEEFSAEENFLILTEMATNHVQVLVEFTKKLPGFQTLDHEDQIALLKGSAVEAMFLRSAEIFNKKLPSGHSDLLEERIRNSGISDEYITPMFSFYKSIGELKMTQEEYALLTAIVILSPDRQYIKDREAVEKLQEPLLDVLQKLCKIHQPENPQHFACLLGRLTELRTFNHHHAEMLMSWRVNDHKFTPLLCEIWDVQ
# Heat shock factor protein 1 (Homo sapiens), sequence (Q00613 whole entry, looked up, the tested form may be a part): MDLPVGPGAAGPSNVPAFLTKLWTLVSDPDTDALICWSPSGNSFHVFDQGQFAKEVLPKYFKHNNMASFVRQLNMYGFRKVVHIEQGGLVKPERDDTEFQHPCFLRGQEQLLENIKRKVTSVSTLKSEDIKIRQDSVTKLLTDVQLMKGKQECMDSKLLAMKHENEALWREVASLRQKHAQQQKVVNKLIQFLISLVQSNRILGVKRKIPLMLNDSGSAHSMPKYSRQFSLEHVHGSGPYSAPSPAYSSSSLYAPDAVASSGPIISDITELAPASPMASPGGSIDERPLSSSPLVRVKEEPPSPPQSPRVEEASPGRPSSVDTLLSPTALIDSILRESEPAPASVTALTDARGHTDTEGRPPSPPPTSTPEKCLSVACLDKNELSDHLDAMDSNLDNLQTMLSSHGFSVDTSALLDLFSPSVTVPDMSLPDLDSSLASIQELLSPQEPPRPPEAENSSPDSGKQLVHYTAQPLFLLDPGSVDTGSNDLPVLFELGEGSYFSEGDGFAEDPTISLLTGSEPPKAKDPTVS
smiles,measurement,setting,value
Cc1ccc(-c2cc(C(F)(F)F)nn2-c2ccc(S(N)(=O)=O)cc2)cc1,outcome,[1],inactive
same,outcome,[2],inactive
same,outcome,[3],inactive
same,outcome,[4],inactive
same,outcome,[5],inactive
same,outcome,[6],inactive
same,outcome,[7],inactive
same,outcome,[8],inactive
same,outcome,[9],inactive
same,outcome,[10],inactive
same,outcome,[11],inactive
same,outcome,[12],inactive
same,outcome,[13],inactive
same,outcome,[14],inactive
same,outcome,[15],inactive
same,outcome,[16],inactive
CS(=O)(=O)c1ccc([C@@H](C[C@H]2CCC(=O)C2)C(=O)Nc2cnccn2)cc1Cl,outcome,[1],inactive
same,outcome,[2],inactive
same,outcome,[3],inactive
same,outcome,[4],inactive
same,AC50,[5],45.5 µM (active)
same,outcome,[6],inactive
same,outcome,[7],inactive
same,outcome,[8],inactive
same,outcome,[9],inactive
same,outcome,[10],inactive
same,outcome,[11],inactive
same,outcome,[12],inactive
same,outcome,[17],inactive
same,outcome,[13],inactive
same,outcome,[14],inactive
same,outcome,[15],inactive
same,outcome,[18],inactive
same,outcome,[19],inactive
O=C(Oc1ccccc1)c1cccc(C(=O)Oc2ccccc2)c1,outcome,[1],inactive
same,outcome,[2],inactive
same,outcome,[3],inactive
same,outcome,[4],inactive
same,outcome,[6],inactive
same,outcome,[7],inactive
same,outcome,[8],inactive
same,outcome,[9],inactive
same,outcome,[10],inactive
same,outcome,[20],inactive
same,outcome,[11],inactive
same,outcome,[12],inactive
same,outcome,[17],inactive
same,outcome,[13],inactive
same,outcome,[14],inactive
same,outcome,[15],inactive
same,outcome,[16],inactive
same,outcome,[19],inactive
O=Cc1ccccc1C=O,outcome,[1],inactive
same,outcome,[2],inactive
same,outcome,[3],inactive
same,outcome,[4],inactive
same,outcome,[5],inactive
same,outcome,[6],inactive
same,outcome,[7],inactive
same,outcome,[8],inactive
same,outcome,[9],inactive
same,outcome,[10],inactive
same,outcome,[11],inactive
same,outcome,[12],inactive
same,outcome,[13],inactive
same,AC50,[14],26.2 µM (active)
same,outcome,[15],inactive
same,outcome,[16],inactive
same,outcome,[18],inactive
CCCCC(CC)COP(=O)(OCC(CC)CCCC)OCC(CC)CCCC (stereo not drawn),outcome,[1],inactive
same,outcome,[2],inactive
same,outcome,[3],inactive
same,outcome,[4],inactive
same,outcome,[6],inactive
same,outcome,[7],inactive
same,outcome,[8],inactive
same,outcome,[9],inactive
same,outcome,[10],inactive
same,outcome,[20],inactive
same,outcome,[11],inactive
same,outcome,[12],inactive
same,outcome,[17],inactive
same,outcome,[13],inactive
same,outcome,[14],inactive
same,outcome,[15],inactive
same,outcome,[16],inactive
same,outcome,[18],inactive
same,outcome,[19],inactive
CN(C)CCCN1c2ccccc2Sc2ccc(Cl)cc21,outcome,[1],inactive
same,outcome,[2],inactive
same,AC50,[3],13.2 µM (active)
same,outcome,[4],inactive
same,outcome,[6],inactive
same,outcome,[7],inactive
same,outcome,[8],inactive
same,outcome,[9],inactive
same,outcome,[10],inactive
same,outcome,[20],inactive
same,outcome,[11],inactive
same,outcome,[12],inactive
same,outcome,[17],inactive
same,outcome,[13],inactive
same,AC50,[15],20.8 µM (active)
same,AC50,[18],15.5 µM (active)
same,outcome,[19],inactive
Cc1cc(SC2=C(O)C[C@@](CCc3ccc(N)cc3)(C(C)C)OC2=O)c(C(C)(C)C)cc1CO,outcome,[1],inactive
same,outcome,[2],inactive
same,outcome,[3],inactive
same,outcome,[4],inactive
same,outcome,[6],inactive
same,outcome,[7],inactive
same,outcome,[8],inactive
same,outcome,[9],inactive
same,outcome,[10],inactive
same,outcome,[20],inactive
same,outcome,[11],inactive
same,outcome,[12],inactive
same,outcome,[17],inactive
same,outcome,[13],inactive
same,outcome,[14],inactive
same,outcome,[15],inactive
same,outcome,[16],inactive
same,outcome,[18],inactive
